# Measured values reported in the OligoGym collection.
# Target: HMP19
# Assay: pooled miR-30 sensor sort-seq; sequence = guide strand
# Conditions: shRNA
# Further: reference of the scale not given here.
row,Sequence,sensor-assay potency score (higher = more potent)
1,TTGTACATGAGCCTGACTCGGC,-0.338
2,TTGTTCTTCTGTTCCGGCTGAT,0.313
3,TATCGGTTCAGACAACTCCAGC,-1.43
4,TAAGTGATTAACCTCCAAGGGA,-0.21
5,TTCTTGTCTTCACAATCACCTT,-1.21
6,TTCGGCACCCGGAACTTCCCTT,-0.311
7,TCTTGTCTTCACAATCACCTTT,-0.0794
8,TTGGTTCCCTTCTCGCTGGGGT,0.36
9,TAAACCACCAGGAACACGATGC,-0.408
10,TTATAGACGAATCCCTCTGGGC,-0.74
11,TTCACAATCACCTTTTCTGGAG,-0.586
12,TACAGTGTTGTCTTGTAACTGG,-0.189

# Target: HMX2
# Assay: as above
# Conditions: shRNA
row,Sequence,sensor-assay potency score (higher = more potent)
1,TGAAGCTGGAGACGCCACCGGC,-0.77
2,TAAAGTCCGAGTGCGAAGGAGA,-1.28
3,TTAAAGTCCGAGTGCGAAGGAG,-0.61
4,TCTTCTTCTTGGCCGCGCCGGC,-1.36
5,TCCGAGGACACGGACAGGCTGC,-1.46
6,TCGAGCTGGTACACCTGGCTGC,-0.393
7,TTCTTTAAAGTCCGAGTGCGAA,-1.59
8,TGTATAGGTTGTAGAGAGGTAA,-0.622
9,ATGGACTGGATGGTGAAGCTGG,-1.05
10,TGGAACCAAGTCTTTACCTGGG,-0.326
11,TTCTCTTCTTTAAAGTCCGAGT,-1
12,TTTCTCTTCTTTAAAGTCCGAG,-0.831

# Target: HNF1A
# Assay: as above
# Conditions: shRNA
row,Sequence,sensor-assay potency score (higher = more potent)
1,TTGCTGGAGTCTGAGCTCTGGT,-1.14
2,TTCTGTACTCAGCAGGCTGTGG,-0.687
3,TTGATGACCGGCACACTCTGTG,0.355
4,TTGTAGACACGCACCTCCGTGA,-0.58
5,TAGCGTCTCTCGCTCCTCCTTG,-0.628
6,TACTTCTGCAGTCTCACTGGTC,-0.169
7,TAGGACTTGACCATCTTCGCCA,0.419
8,TACAGCACCAGGCTGCTGGAGG,-0.908
9,TGAGCTCTGGTACAGCACCAGG,-1.55
10,ATGAAGGTCTCGATGACGCTGT,0.222
11,ATCGTCGTCCGTCTCGTCCTCG,-0.832
12,TGGTTGGTAGCTCATCACCTGT,-1.74

# Target: HNRNPL
# Assay: as above
# Conditions: shRNA
row,Sequence,sensor-assay potency score (higher = more potent)
1,TTGAACTGAGTCAAATTCCACC,-0.367
2,TACAGCGTAGCCATCAGCCATC,-1.38
3,TCTTGAACACATTCAAGCGTGT,0.0553
4,TAGTGTAAAGAACATCCGTGGT,-0.214
